Test results reported in the supplement of paper PMC11732987, “Enantioselective OTUD7B fragment discovery through chemoproteomics screening and high-throughput optimisation” (Communications Chemistry, 2025).

Key:
Assay in all cases: log2 ratio of Biotin-Ahx-Ub-VS probe labelling (fragment/DMSO); higher = less target engagement (more negative = stronger competition), active = hit call of the paper (q ≤ 0.05, log2 ratio ≤ -1)
Settings in all cases: compound concentration: 200 uM; treatment time: 3 h
[1] = target: T1, ALG13 (UniProt Q9NP73)
T1 sequence (whole entry): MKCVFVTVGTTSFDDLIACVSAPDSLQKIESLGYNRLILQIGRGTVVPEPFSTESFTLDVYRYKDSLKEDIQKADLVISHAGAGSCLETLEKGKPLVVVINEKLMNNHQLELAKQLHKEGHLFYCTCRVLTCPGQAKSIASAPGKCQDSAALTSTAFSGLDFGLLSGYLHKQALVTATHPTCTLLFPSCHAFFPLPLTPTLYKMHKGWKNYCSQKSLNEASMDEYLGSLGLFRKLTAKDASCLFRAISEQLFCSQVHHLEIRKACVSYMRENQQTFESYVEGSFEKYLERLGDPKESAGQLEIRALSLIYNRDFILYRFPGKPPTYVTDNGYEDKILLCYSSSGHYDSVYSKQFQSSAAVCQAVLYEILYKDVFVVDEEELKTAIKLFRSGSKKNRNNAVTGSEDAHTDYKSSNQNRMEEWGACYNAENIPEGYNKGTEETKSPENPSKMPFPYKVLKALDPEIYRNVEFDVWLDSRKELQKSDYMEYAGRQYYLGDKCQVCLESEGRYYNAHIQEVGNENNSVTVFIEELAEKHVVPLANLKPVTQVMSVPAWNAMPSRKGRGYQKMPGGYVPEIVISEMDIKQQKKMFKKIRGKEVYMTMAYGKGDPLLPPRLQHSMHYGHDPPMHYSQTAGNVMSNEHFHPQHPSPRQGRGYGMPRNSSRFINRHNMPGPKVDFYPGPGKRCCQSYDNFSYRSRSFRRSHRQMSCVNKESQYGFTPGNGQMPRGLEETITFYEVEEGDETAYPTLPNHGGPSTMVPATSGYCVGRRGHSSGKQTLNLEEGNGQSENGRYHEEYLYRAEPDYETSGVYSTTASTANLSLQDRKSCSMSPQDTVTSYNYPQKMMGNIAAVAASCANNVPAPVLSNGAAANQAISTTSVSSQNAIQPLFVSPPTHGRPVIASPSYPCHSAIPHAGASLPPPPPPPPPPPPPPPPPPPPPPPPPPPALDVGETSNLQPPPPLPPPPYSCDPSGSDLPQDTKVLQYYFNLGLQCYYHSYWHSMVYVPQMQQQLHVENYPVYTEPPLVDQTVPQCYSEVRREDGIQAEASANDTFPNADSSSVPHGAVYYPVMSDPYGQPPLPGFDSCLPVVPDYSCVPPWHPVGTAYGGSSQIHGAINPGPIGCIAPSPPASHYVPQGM
How it was run: (§1)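 Lysate from HEK293T cells, 495 µg per sample in Tris/CHAPS/IGEPAL buffer with protease inhibitors, was treated for 3 h in triplicate with fragment at 200 µM or vehicle. Biotin-Ahx-Ub-VS was next added at 0.5 µM final for 1 h. The labelled DUBs were enriched with NeutrAvidin, digested with LysC and trypsin, and run by diaPASEF LC-MS/MS, with values given as average log2 fragment/vehicle ratios by unpaired t-test on global-median-normalised Spectronaut quantities of proteins with ≥2 unique peptides.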

[2] = target: ATXN3 (UniProt P54252)
ATXN3, sequence (P54252 whole entry): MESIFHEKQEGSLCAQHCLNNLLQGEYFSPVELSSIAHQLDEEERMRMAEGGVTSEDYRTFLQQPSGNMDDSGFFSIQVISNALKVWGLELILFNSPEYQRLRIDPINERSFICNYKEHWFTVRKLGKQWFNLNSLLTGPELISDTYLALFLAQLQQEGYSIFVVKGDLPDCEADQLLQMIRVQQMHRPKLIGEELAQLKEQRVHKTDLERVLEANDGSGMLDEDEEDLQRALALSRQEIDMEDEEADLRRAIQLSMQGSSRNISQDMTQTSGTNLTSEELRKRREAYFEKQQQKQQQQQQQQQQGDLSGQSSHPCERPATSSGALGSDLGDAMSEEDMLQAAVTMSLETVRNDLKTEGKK
How it was run: as §1

[3] = target: T2, BAP1 (UniProt Q92560)
T2 sequence (whole entry): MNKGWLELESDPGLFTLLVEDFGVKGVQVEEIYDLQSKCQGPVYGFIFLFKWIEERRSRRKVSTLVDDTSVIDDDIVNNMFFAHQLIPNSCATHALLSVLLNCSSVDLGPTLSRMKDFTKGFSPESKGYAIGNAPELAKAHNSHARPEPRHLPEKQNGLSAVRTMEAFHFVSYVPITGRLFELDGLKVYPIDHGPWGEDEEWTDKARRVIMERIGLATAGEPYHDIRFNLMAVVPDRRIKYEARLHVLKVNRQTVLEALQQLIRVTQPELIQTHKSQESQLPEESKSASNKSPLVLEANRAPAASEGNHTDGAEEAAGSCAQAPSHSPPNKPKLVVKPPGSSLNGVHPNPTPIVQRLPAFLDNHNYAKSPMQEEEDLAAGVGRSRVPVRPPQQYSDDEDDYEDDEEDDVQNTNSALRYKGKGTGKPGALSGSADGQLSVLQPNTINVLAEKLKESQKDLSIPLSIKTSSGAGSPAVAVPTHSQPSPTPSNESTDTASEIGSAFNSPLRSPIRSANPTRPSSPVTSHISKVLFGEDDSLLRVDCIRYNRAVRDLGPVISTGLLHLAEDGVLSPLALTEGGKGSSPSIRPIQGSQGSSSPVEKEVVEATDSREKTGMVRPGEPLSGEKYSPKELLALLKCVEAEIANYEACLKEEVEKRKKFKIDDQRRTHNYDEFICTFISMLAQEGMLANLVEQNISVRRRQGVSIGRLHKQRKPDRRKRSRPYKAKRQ
How it was run: as §1

[4] = target: EIF3F (UniProt O00303)
EIF3F, sequence (O00303 whole entry): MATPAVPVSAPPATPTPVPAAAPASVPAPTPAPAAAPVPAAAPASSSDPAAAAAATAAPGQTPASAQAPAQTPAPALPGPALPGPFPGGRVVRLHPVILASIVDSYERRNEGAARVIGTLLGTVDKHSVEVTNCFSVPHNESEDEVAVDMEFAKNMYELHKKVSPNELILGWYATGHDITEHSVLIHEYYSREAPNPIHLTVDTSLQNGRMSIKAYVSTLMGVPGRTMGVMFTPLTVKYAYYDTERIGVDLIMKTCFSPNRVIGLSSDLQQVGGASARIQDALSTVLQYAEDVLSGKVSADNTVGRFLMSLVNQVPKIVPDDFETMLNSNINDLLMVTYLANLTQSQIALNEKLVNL
How it was run: as §1

[5] = target: EIF3H (UniProt O15372)
EIF3H, sequence (O15372 whole entry): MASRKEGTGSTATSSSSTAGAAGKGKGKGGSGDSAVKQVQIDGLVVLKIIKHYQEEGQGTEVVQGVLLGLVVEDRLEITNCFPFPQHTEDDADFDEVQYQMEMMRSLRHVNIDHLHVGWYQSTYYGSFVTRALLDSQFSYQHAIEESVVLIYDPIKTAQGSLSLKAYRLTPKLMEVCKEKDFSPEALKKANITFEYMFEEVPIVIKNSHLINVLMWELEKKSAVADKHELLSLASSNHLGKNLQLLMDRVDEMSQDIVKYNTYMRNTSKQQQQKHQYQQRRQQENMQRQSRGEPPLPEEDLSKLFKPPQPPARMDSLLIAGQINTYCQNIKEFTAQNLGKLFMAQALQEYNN
How it was run: as §1

[6] = target: T3, FAM105A (UniProt Q9NUU6)
T3 sequence (whole entry): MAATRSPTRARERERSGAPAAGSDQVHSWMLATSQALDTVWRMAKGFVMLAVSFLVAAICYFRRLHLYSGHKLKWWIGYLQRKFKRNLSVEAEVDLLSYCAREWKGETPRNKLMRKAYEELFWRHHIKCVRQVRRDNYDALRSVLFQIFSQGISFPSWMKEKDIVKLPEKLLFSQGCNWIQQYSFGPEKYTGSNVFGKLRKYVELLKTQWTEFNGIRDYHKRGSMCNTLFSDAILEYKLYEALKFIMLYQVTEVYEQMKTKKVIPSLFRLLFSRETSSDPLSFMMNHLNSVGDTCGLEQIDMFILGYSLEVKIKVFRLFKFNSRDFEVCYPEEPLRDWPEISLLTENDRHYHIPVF
How it was run: as §1

[7] = target: OTUB1 (UniProt Q96FW1)
OTUB1, sequence (Q96FW1 whole entry): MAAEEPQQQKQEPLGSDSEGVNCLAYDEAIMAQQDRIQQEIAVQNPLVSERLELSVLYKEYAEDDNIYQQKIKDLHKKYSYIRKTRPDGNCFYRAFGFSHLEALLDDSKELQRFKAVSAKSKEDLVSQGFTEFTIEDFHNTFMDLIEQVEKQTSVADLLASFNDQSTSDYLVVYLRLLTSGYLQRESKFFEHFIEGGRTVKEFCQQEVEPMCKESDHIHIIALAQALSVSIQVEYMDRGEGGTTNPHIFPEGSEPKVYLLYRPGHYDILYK
How it was run: as §1

[8] = target: T4, OTUD4 (UniProt Q01804)
T4 sequence (whole entry): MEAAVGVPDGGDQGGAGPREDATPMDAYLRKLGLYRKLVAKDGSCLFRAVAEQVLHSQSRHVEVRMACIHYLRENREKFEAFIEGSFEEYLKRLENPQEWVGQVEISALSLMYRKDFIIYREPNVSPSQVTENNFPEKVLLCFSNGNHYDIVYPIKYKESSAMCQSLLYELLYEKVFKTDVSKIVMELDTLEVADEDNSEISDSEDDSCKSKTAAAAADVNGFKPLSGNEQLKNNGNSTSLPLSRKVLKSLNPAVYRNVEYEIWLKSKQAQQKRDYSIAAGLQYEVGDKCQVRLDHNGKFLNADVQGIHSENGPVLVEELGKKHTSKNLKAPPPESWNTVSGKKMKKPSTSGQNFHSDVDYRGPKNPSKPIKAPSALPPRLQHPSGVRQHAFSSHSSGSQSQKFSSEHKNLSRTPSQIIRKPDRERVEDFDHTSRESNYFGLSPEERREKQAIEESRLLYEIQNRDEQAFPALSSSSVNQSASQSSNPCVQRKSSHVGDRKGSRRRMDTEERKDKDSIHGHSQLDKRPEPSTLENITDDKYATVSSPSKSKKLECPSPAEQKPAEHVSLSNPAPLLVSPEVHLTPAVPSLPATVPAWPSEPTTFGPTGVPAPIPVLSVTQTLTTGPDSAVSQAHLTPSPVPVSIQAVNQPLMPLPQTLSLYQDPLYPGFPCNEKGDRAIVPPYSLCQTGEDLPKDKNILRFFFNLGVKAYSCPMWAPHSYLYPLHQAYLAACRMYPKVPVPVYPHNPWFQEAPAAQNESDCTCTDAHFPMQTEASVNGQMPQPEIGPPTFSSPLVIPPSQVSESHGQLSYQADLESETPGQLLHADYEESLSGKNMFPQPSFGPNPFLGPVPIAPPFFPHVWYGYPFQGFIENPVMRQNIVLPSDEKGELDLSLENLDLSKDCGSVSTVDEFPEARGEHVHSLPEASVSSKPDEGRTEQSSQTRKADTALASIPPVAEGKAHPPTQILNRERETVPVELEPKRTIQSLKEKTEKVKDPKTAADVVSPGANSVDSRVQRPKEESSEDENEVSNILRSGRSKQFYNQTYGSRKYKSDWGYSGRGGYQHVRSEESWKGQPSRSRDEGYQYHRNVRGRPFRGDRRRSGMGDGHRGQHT
How it was run: as §1

[9] = target: T5, OTUD5 (UniProt Q96G74)
T5 sequence (whole entry): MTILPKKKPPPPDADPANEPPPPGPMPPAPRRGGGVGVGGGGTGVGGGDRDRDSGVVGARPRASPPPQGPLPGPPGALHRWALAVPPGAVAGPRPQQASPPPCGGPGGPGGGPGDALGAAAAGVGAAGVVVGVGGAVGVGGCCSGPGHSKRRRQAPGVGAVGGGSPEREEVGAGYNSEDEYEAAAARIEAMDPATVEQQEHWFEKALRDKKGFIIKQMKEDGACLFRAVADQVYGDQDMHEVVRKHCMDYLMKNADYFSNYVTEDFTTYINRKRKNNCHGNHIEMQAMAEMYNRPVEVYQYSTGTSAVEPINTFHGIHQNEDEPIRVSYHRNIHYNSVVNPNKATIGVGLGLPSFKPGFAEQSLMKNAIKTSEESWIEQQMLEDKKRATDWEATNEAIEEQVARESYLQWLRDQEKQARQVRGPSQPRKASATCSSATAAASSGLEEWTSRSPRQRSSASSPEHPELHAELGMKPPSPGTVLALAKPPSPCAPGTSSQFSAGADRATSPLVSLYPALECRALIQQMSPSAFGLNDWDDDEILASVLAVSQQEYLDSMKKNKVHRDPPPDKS
How it was run: as §1

Measured: log2 ratio of Biotin-Ahx-Ub-VS probe labelling

Cc1conc1C1CN(C(=O)CCl)C1
inactive: [1] 0.0664 | [2] -0.85 | [4] -0.671 | [5] 0.138 | [6] 0.111 | [7] -0.109 | [8] -0.837 | [9] -0.861
active: [3] -1.76
